# Source: PubChem BioAssay (Tox21)
# Values without a mark were called inactive. Inconclusive results are not listed. Entries that show only a call come without a potency. Activity calls are given as the source filed them. Unless noted, the call rests on the fitted dose curve; in most records, active means well fitted curve in the direction sought with a large enough effect in the repeat runs; inconclusive means weak or mixed curves; inactive means no such curve, though single readings can be large; an effect the other way counts as inactive or inconclusive.
# How the values were obtained:
# [1] = A CellTox Green Cytotoxicity Assay to monitor cytotoxicity in HepG2 cells - 8 hour (AID 1224890); further: nearly all actives have a fitted effect of over 45% in size
# Method in brief: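 HepG2 cells, 600/well, preincubated 5 h with CellTox Green dye, then exposed to Tox21 compounds in DMSO at 37 C for up to 40 h. Dead-cell DNA fluorescence read at the indicated time point.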
# [2] = qHTS assay to identify small molecule antagonists of the androgen receptor (AR) signaling pathway using the MDA cell line in the presence of 0.5 nM R1881 - cell viability counter screen (AID 1259242); further: nearly all actives have a fitted effect of over 45% in size
# Method in brief: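 MDA-kb2 cells (MMTV-luciferase, AR/GR responsive) were treated with compounds plus 0.5 nM R1881 (final) for 16 hr at 37C, 0% CO2. Viability was then read in the same wells as live-cell protease fluorescence (CellTiter-Fluor, 30 min).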
# [3] = qHTS assay to identify small molecule HDAC inhibitors (AID 1259364); further: nearly all actives have a fitted effect of over 45% in size; further: potency means the concentration at half of the fitted maximal effect; on activity change, negative = inhibition: top concentration of the series differs between compounds
# Method in brief: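 Wild-type HCT-116 cells, plated overnight at 37 C, exposed to compounds 2 hr at 37 C; luminogenic HDAC-Glo substrate then added 30 min at room temperature. Luminescence reports relative endogenous class I/II HDAC activity.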
# [4] = qHTS assay to identify small molecule HDAC inhibitors - cell viability counter screen (AID 1259365); further: series mostly up to about 92 µM; nearly all actives have a fitted effect of over 50% in size
# Method in brief: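 CellTiter-Glo luminescence (30 min, room temperature) reported viability after a 2 h compound exposure at 37 C. Cells: wild-type HCT-116, 1,500 per well, seeded the night before.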
# [5] = qHTS assay to identify small molecule agonists of the sonic hedgehog signaling (Shh) pathway - cell viability counter screen (AID 1259366); further: nearly all actives have a fitted effect of over 50% in size; further: potency means the concentration at half of the fitted maximal effect
# Method in brief: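 Cytotoxicity counter screen: CellTiter-Fluor reagent added after 23 h compound exposure, then 1 h at 37C and fluorescence read. Cells were 3T3 Gli1-Luc, seeded 2,000 per well and dosed 4 h post-plating.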
# [6] = qHTS assay to identify small molecule antagonists of the sonic hedgehog signaling (Shh) pathway - cell viability counter screen (AID 1259367); further: nearly all actives have a fitted effect of over 55% in size; further: potency means the concentration at half of the fitted maximal effect
# Method in brief: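 NIH/3T3-derived Gli1-Luc reporter cells (2,000 per well) rested 4 hr at 37 C, then received DMSO compounds plus conditioned medium. After 23 hr of treatment, CellTiter-Fluor was added for 1 hr at 37C and fluorescence read.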
# [7] = qHTS assay to identify small molecule antagonists of the sonic hedgehog signaling (Shh) pathway (AID 1259369; calls by dose curve; further: nearly all actives have a fitted effect of over 45% in size; further: potency means the concentration at half of the fitted maximal effect)
# Method in brief: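 NIH/3T3-derived Gli1-Luc reporter cells plated 4 h, dosed with compound, then stimulated with conditioned medium for 24 h at 37 C. Firefly luciferase luminescence read after 30 min with detection reagent at room temperature.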
# [8] = target: Estrogen receptor beta (Homo sapiens) (UniProt Q92731); assay: qHTS assay to identify small molecule agonists of the estrogen receptor beta (ER-beta) signaling pathway (AID 1259377; active means well fitted activation curve with a large enough effect in the signal ratio in the repeat runs, not every such curve was filed as active; the % refers to the signal ratio)
# Estrogen receptor beta (Homo sapiens), sequence (Q92731 whole entry, looked up): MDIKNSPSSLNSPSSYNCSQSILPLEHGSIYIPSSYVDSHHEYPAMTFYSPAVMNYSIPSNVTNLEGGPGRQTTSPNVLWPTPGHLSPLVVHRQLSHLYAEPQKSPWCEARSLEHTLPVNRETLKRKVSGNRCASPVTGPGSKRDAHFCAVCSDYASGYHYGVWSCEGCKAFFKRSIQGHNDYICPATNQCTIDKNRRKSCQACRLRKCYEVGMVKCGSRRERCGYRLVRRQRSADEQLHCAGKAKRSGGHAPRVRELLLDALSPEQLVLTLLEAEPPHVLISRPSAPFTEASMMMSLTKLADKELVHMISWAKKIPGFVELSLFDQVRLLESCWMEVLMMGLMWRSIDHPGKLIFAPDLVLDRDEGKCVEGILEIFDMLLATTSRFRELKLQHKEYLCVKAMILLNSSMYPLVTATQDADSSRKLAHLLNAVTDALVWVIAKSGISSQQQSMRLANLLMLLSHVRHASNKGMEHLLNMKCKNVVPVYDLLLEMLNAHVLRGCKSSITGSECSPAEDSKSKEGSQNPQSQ
# Method in brief: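 Ratiometric beta-lactamase FRET read-out came after 2 h substrate loading at room temperature. It followed 16 h compound treatment at 37C of GripTite HEK293T cells carrying a UAS-bla reporter, plated in 2% charcoal-stripped FBS medium.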
# [9] = target: Estrogen receptor beta (Homo sapiens) (UniProt Q92731); assay: qHTS assay to identify small molecule antagonists of the estrogen receptor beta (ER-beta) signaling pathway (AID 1259378; active means well fitted inhibition curve with a large enough effect in the signal ratio in the repeat runs, not every such curve was filed as active; the % refers to the signal ratio; further: potency means the concentration at half of the fitted maximal effect)
# Method in brief: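 ER-beta-UAS-bla HEK293T (GripTite) cells in 2% charcoal-stripped FBS medium were preincubated 6 hr at 37C, dosed with compound, then stimulated with 1 nM E2 (final) for 16 hr; beta-lactamase reporter read by B/G FRET fluorescence after 2 hr substrate loading.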
# [10] = qHTS assay to identify small molecule agonists of the androgen receptor (AR) signaling pathway in the presence of an antagonist - cell viability counter screen (AID 1259379); further: nearly all actives have a fitted effect of over 25% in size; further: potency means the concentration at half of the fitted maximal effect;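 on activity change, negative = cytotoxicity: MDA-kb2 human breast cancer cells carrying an MMTV luciferase reporter; series mostly up to about 92 µM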
# Method in brief: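 MDA-kb2 cells (MMTV-luciferase, AR/GR), 3,000/well, 5 h attachment, then 3.0 µM nilutamide (final) and compounds at 15 concentrations. Viability by CellTiter-Fluor fluorescence after 16 h at 37 °C, 0% CO2, in the reporter wells.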
# [11] = qHTS assay to identify small molecule agonists of the estrogen receptor beta (ER-beta) signaling pathway - cell viability counter screen (AID 1259380); further: nearly all actives have a fitted effect of over 30% in size; further: potency means the concentration at half of the fitted maximal effect
# Method in brief: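 ER-beta-UAS-bla HEK293T cells in medium with 2% charcoal-stripped FBS, pre-incubated 6 hr, then treated 16 hr at 37C. Cytotoxicity read in the same wells by CellTiter-Glo luminescence after 30 min at room temperature.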
# [12] = qHTS assay to identify small molecule antagonists of the estrogen receptor beta (ER-beta) signaling pathway - cell viability counter screen (AID 1259382); further: series mostly up to about 92 µM; nearly all actives have a fitted effect of over 55% in size
# Method in brief: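 ER-beta-UAS-bla HEK293T cells in 2% charcoal-stripped FBS medium, treated with compound plus 1 nM 17-beta-estradiol for 16 h at 37C. Viability read by CellTiter-Glo luminescence after 30 min at room temperature in the same wells.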
# [13] = qHTS assay to identify small molecule agonists or antagonists of the thyroid stimulating hormone receptor (TSHR) signaling pathway - wild type cell line counter screen (AID 1259384; calls by dose curve)
# Method in brief: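 Wild-type HEK293 cells were plated 18 h at 37 C/5% CO2, pin-dosed with compound plus Ro20-1724 medium, held 30 min at room temperature, then given cAMP-d2 and anti-cAMP-cryptate; fluorescence was read after 1 h. Fifteen concentrations, triplicate.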
# [14] = target: Estrogen receptor (Homo sapiens) (UniProt P03372); assay: qHTS assay to identify small molecule antagonists of the estrogen receptor alpha (ER-alpha) signaling pathway using the BG1 cell line in the presence of 0.1 nM 17-beta-estradiol (AID 1259244); further: nearly all actives have a fitted effect of over 50% in size; further: potency means the concentration at half of the fitted maximal effect
# Estrogen receptor (Homo sapiens), sequence (P03372 whole entry, looked up): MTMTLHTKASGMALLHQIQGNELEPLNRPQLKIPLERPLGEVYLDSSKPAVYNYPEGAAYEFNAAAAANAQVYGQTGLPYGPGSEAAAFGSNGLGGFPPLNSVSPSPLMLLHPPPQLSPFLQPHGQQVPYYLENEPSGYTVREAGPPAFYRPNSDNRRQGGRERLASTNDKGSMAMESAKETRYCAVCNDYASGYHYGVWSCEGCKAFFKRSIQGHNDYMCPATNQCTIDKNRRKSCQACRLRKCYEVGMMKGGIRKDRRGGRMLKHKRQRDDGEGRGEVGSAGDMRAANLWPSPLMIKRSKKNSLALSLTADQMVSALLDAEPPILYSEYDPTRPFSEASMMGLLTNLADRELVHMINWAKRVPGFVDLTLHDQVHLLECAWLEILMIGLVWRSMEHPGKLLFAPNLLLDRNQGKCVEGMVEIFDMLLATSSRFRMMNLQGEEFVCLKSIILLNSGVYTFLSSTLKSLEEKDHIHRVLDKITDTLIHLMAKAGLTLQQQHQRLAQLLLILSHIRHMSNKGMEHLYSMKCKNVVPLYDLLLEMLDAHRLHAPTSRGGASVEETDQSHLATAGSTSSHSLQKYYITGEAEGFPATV
# Method in brief: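 VM7Luc4E2 cells (endogenous full-length ER-alpha, 4×ERE-luciferase), kept 5 days in phenol red-free, charcoal-stripped FBS medium; 4,000 cells/well. Compounds added with 0.1 nM (final) 17beta-estradiol, 22 hr at 37C; luminescence read with ONE-Glo after 30 min.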
# [15] = qHTS assay to identify small molecule agonists of the sonic hedgehog signaling (Shh) pathway (AID 1259368; calls by dose curve;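 further: NIH/3T3-derived 3T3Gli1-Luc cells carrying a stable Gli1-driven firefly luciferase reporter; series mostly up to about 92 µM; nearly all actives have a fitted effect of over 15% in size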)
# Method in brief: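 NIH/3T3-derived 3T3Gli1-Luc cells with stably integrated Gli1-driven firefly luciferase, 2,000 cells/well, compounds added after 4 hr. Incubated 24 hr at 37C, 5% CO2; luminescence read after 30 min with luciferase reagent at room temperature.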
# [16] = target: Androgen receptor (Homo sapiens) (UniProt P10275); assay: qHTS assay to identify small molecule antagonists of the androgen receptor (AR) signaling pathway using the MDA cell line in the presence of 0.5 nM R1881 (AID 1259243); further: potency means the concentration at half of the fitted maximal effect; nearly all actives have a fitted effect of over 50% in size
# Androgen receptor (Homo sapiens), sequence (P10275 whole entry, looked up): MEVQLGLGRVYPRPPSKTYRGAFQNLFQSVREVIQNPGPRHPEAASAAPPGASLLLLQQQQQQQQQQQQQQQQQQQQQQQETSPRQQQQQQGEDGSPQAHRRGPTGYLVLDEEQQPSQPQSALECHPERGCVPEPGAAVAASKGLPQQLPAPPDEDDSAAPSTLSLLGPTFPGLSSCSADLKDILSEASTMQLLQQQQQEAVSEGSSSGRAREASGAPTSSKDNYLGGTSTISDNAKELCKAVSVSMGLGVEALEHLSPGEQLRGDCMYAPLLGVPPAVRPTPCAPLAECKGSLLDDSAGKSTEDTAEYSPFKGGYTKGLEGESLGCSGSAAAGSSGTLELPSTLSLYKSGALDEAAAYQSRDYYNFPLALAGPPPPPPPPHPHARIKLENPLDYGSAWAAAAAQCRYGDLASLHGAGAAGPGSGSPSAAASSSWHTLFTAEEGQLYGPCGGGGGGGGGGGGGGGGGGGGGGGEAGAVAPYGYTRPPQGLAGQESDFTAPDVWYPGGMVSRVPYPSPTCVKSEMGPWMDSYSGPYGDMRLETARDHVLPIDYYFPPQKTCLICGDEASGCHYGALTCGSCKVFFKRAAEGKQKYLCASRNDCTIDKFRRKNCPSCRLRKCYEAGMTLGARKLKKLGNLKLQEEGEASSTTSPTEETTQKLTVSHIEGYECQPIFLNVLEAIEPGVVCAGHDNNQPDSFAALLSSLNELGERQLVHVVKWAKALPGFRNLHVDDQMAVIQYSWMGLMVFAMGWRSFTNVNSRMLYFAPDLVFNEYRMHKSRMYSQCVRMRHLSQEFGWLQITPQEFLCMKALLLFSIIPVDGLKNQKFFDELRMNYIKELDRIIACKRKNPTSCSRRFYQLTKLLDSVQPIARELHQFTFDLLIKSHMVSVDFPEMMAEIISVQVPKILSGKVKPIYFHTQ
# Method in brief: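 MDA-kb2 cells (MMTV-luciferase, responsive to AR and GR) at 3,000/well, rested 5 h at 37C, 0% CO2, then given compounds plus 0.5 nM R1881 (final) for 16 hr. Luciferase read with ONE-Glo after 30 min at room temperature.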
# [17] = target: Androgen receptor (Homo sapiens) (UniProt P10275); assay: qHTS assay to identify small molecule agonists of the androgen receptor (AR) signaling pathway in the presence of an antagonist (AID 1259381; calls by dose curve; further: nearly all actives have a fitted effect of over 15% in size)
# Method in brief: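 MDA-kb2 cells carrying MMTV-luciferase (AR/GR responsive), 3,000 cells/well, co-treated with 3.0 uM nilutamide final. Compounds at 15 concentrations, 16 hr at 37C without CO2. Luciferase luminescence read after 30 min with ONE-Glo.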
# [18] = target: Estrogen receptor (Homo sapiens) (UniProt P03372); assay: qHTS assay to identify small molecule agonists of the estrogen receptor alpha (ER-alpha) signaling pathway in the presence of an antagonist (AID 1259383; calls by dose curve; further: top concentration of the series differs between compounds; nearly all actives have a fitted effect of over 15% in size)
# Method in brief: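 VM7Luc4E2 cells express endogenous full-length ER-alpha with an ERE-luciferase reporter and were hormone-deprived for 5 days. Compounds at 15 concentrations were added with 10.0nM ICI-182,780 for 22hr at 37C. Luminescence was read with ONE-Glo.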
# [19] = qHTS assay to identify small molecule antagonists of the estrogen receptor alpha (ER-alpha) signaling pathway using the BG1 cell line in the presence of 0.1 nM 17-beta-estradiol - cell viability counter screen (AID 1259241); further: nearly all actives have a fitted effect of over 40% in size
# Method in brief: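 Cytotoxicity counter-screen: live-cell protease activity measured by fluorescence (30 min reagent step) in the same wells. Cells were VM7Luc4E2 with endogenous ER-alpha and ERE-driven luciferase, treated 22 hr at 37C alongside 0.1 nM 17beta-estradiol final.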
# [20] = qHTS assay to identify small molecule phospholipidosis (PLD) inducers (AID 1259344; active means well fitted curve in the direction sought with a large enough effect; an effect the other way counts as inactive or inconclusive)
# Method in brief: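 HepG2 cells on collagen I, attached 4 h at 37 C, were co-treated with compound and LipidTOX Red dye for 24 h at 37 C, then fixed with paraformaldehyde plus Hoechst 33342 and imaged by high-content microscopy for phospholipid accumulation.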
structure (smiles),measurement,setting,value
CCC(Br)(CC)C(=O)NC(N)=O,Potency,[1],inactive
same,Potency,[2],inactive
same,Potency,[3],inactive
same,Potency,[4],inactive
same,Potency,[5],inactive
same,Potency,[6],inactive
same,Potency,[7],inactive
same,Potency,[8],inactive
same,Potency,[9],inactive
same,Potency,[10],inactive
same,Potency,[11],inactive
same,Potency,[12],inactive
same,outcome,[13],inactive
CCC(C)(NC(=O)c1cc(Cl)c(C)c(Cl)c1)C(=O)CCl (configuration not stated),Potency,[1],inactive
same,Potency,[14],inactive
same,Potency,[3],inactive
same,Potency,[4],inactive
same,Potency,[5],43.5 µM (active)
same,Potency,[6],21.8 µM (active)
same,Potency,[15],inactive
same,Potency,[7],inactive
same,Potency,[9],19.4 µM (active)
same,Potency,[11],61.5 µM (active)
same,outcome,[13],inactive
O=C(Nc1ccccc1)Nc1ccnc(Cl)c1,Potency,[1],inactive
same,Potency,[16],43.3 µM (active)
same,Potency,[14],24.3 µM (active)
same,Potency,[3],4.33 µM (active)
same,Potency,[4],inactive
same,Potency,[15],inactive
same,Potency,[7],2.17 µM (active)
same,Potency,[10],61.1 µM (active)
same,Potency,[17],inactive
same,Potency,[12],inactive
same,outcome,[13],inactive
C=CC[C@]1(O)CC[C@H]2[C@@H]3CCC4=CC(=O)CCC4=C3C=C[C@@]21C,Potency,[1],inactive
same,Potency,[14],13.3 µM (active)
same,Potency,[3],inactive
same,Potency,[4],inactive
same,Potency,[15],inactive
same,Potency,[7],13.3 µM (active)
same,Potency,[8],inactive
same,Potency,[10],inactive
same,Potency,[11],inactive
same,Potency,[12],inactive
same,Potency,[18],inactive
same,outcome,[13],inactive
COP(=S)(Oc1cc(Cl)c(Br)cc1Cl)c1ccccc1 (configuration not stated),Potency,[19],inactive
same,Potency,[2],inactive
same,Potency,[16],27.3 µM (active)
same,Potency,[14],inactive
same,Potency,[3],inactive
same,Potency,[4],inactive
same,Potency,[5],inactive
same,Potency,[6],inactive
same,Potency,[15],inactive
same,Potency,[7],inactive
same,Potency,[10],inactive
same,Potency,[17],inactive
same,Potency,[12],inactive
same,outcome,[13],inactive
NCC(CC(=O)O)c1ccc(Cl)cc1 (configuration not stated),cytotoxicity increase,[1],-2.04% [at 0.29 µM]
same,"viability change, negative = cytotoxic",[2],0.181% [at 0.349 µM]
same,outcome,[20],inactive
same,"activity change, negative = inhibition",[3],13.2% [at 0.349 µM]
same,"activity change, negative = cytotoxicity",[4],-1.28% [at 0.349 µM]
same,"viability change, negative = cytotoxic",[5],4.25% [at 0.349 µM]
same,"viability change, negative = cytotoxic",[6],1.24% [at 0.349 µM]
same,"activity change, negative = inhibition",[7],38.7% [at 0.349 µM]
same,activation,[8],-2.59% [at 0.348 µM]
same,"activity, negative = inhibition",[9],0.814% [at 0.349 µM]
same,"activity change, negative = cytotoxicity",[10],0.676% [at 0.35 µM]
same,"activity change, negative = cytotoxicity",[11],4.02% [at 0.349 µM]
same,"activity change, negative = cytotoxicity",[12],5.5% [at 0.349 µM]
same,cAMP activity change,[13],0.519% [at 0.349 µM]
C=CCN1CC[C@]23c4c5ccc(O)c4O[C@H]2C(=O)CC[C@@]3(O)[C@H]1C5,Potency,[1],inactive
same,Potency,[2],inactive
same,outcome,[20],inactive
same,Potency,[3],inactive
same,Potency,[4],inactive
same,Potency,[5],inactive
same,Potency,[6],inactive
same,Potency,[15],inactive
same,Potency,[7],inactive
same,Potency,[8],inactive
same,Potency,[10],inactive
same,Potency,[11],inactive
same,Potency,[12],inactive
same,outcome,[13],inactive
CC(c1ccc(O)cc1)(c1ccc(O)cc1)c1ccc(O)cc1,Potency,[1],inactive
same,Potency,[2],inactive
same,Potency,[3],inactive
same,Potency,[4],inactive
same,Potency,[5],61.1 µM (active)
same,Potency,[15],inactive
same,Potency,[18],inactive
N#Cc1cc(I)c(O)c(I)c1,Potency,[1],inactive
same,Potency,[16],54.5 µM (active)
same,Potency,[3],inactive
same,Potency,[4],inactive
same,Potency,[6],inactive
same,Potency,[15],inactive
same,Potency,[7],24.3 µM (active)
same,Potency,[11],inactive
same,Potency,[17],inactive
same,Potency,[12],inactive
same,outcome,[13],inactive
